The results in this text go back to PubChem BioAssay (NCATS).

Assay [1] can be described thus: qHTS profiling for inhibitors of Plasmodium falciparum proliferation (AID 504749).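 For activity, negative = inhibition: 0% = DMSO vehicle and full inhibition = artemisinin control.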 Note: nearly all actives have a fitted effect of over 60% in size. Conditions: P. falciparum in erythrocytes, SYBR Green DNA, 72 h. Summed up:
(§1)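 SYBR Green fluorescence of parasite DNA, read after lysis and overnight dark incubation, measured growth over 72 h in erythrocyte culture at 0.3% parasitemia and 2.5% hematocrit. Data normalised to DMSO and 0.29 uM artemisinin, with plate-drift correction.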

A further assay deals with 3D7. The description is as above. The settings on record: P. falciparum in erythrocytes, SYBR Green DNA, 72 h; series mostly up to 28.7 µM. Summed up:
as §1

The next assay has as its system 7G8. The assay is described as above. Conditions: P. falciparum in erythrocytes, SYBR Green DNA, 72 h; series mostly up to 28.7 µM. Summed up:
as §1

A further assay concerns AA1029. The description is as above. Conditions: P. falciparum in erythrocytes, SYBR Green DNA, 72 h; series mostly up to 28.7 µM. Summed up:
as §1

The subject of another assay is AS120. The assay is described as above. Conditions: P. falciparum in erythrocytes, SYBR Green DNA, 72 h; series mostly up to 28.7 µM. Summed up:
as §1

The test system of a further assay is ATS189. The assay is described as above. The settings on record: P. falciparum in erythrocytes, SYBR Green DNA, 72 h; series mostly up to 28.7 µM. Put shortly: as §1
The next assay concerns C2A. The description is as above. Conditions: P. falciparum in erythrocytes, SYBR Green DNA, 72 h; series mostly up to 28.7 µM. Summed up: as §1
The test system of a further assay is ATS95. The assay is described as above. The settings on record: P. falciparum in erythrocytes, SYBR Green DNA, 72 h; series mostly up to 28.7 µM. Summed up:
as §1

The mark [2] stands for this setting: at 12.8 µM (top of the series), parasite line A.
Where [3] appears, read: at 12.8 µM (top of the series), parasite line B.
Where [4] appears, read: at 28.7 µM (top of the series), parasite line A.
[5] abbreviates: at 28.7 µM (top of the series), parasite line B.

Several values for one entry are separate records, joined by “and”; a condition that tells them apart may be missing. Equal entries are not always repeated. Records with an inconclusive call do not appear. Unmarked numbers belong to inactive results. Activity calls are given as the source filed them. Calls come from the whole dose curve; as a rule, active = well fitted inhibition curve with a large enough effect; inconclusive = small, poorly fitted or top-dose-only effect; inactive = flat fitted curve, though single readings scatter.
Potency is the fitted concentration of half-maximal effect.

Regarding `Cc1cc2c(cc1S(N)(=O)=O)S(=O)(=O)CCC2`, the activity, negative = inhibition is -1.89% in assay [1] (setting [2]) and 2.51% in assay [1] (setting [3]). Moreover, the Potency result with 3D7, in the assay with 7G8, with AA1029, with AS120, with ATS189 and with C2A was “inactive” throughout.
With `C[C@](N)(Cc1ccc(O)cc1)C(=O)O`, the activity, negative = inhibition in assay [1] (setting [4]) was 4.44%; in assay [1] (setting [5]), 11.9%. Further, the Potency result with 3D7, with 7G8, with AA1029, in the assay on AS120, in the assay on ATS189 and in the assay on ATS95 was “inactive” throughout. The Potency entry with C2A was “inactive”.
As to `CC1(C)OC(=O)NC1=O`, the activity, negative = inhibition in assay [1] (setting [4]) was 17.2%; in assay [1] (setting [5]), 21.8%. Further, the Potency result with 3D7, with 7G8, with AA1029, with AS120, in the assay on ATS189 and in the assay on ATS95 was “inactive” in each case. The Potency result in the assay on C2A was “inactive”.
With `NCCNCCNCCN`, the activity, negative = inhibition in assay [1] (setting [4]) was 4.28%; in assay [1] (setting [5]) it was 2.86%. Also, the Potency entry in the assay with 3D7, with 7G8, in the assay on AA1029, in the assay on AS120, in the assay on ATS189 and in the assay with C2A was “inactive” in each case.
As to `COc1ccc2c(c1)C(=O)N(CCc1ccc(S(=O)(=O)NC(=O)NC3CCCCC3)cc1)C(=O)C2(C)C`, the results for the activity, negative = inhibition in assay [1] (setting [2]) and in assay [1] (setting [3]) were 4.32% and -5.51%, respectively. In addition, the Potency result with 3D7, in the assay with 7G8, in the assay with AA1029, with AS120, in the assay with ATS189 and in the assay on ATS95 was “inactive” each time. For the same compound, in the assay with C2A, the Potency entry was “inactive”.
Take `COc1ccccc1O`: the activity, negative = inhibition in assay [1] (setting [4]) was 6.24%; in assay [1] (setting [5]) it was 17.1%. Moreover, the Potency entry with 3D7, in the assay with 7G8, in the assay on AA1029, in the assay with AS120, in the assay with ATS189 and with ATS95 was “inactive” in each case. Moreover, the Potency result in the assay with C2A is “inactive”.
In the case of `O=C1OC(OC(=O)c2cccnc2Nc2cccc(C(F)(F)F)c2)c2ccccc21` (stereo unspecified), the activity, negative = inhibition in assay [1] (setting [4]) was -4.18%; in assay [1] (setting [5]), 2.45%. For the same compound, the Potency result in the assay on 3D7, in the assay on 7G8, with AA1029, in the assay on AS120, in the assay on ATS189 and with ATS95 was “inactive” each time. The Potency result in the assay on C2A is “inactive”.
For the compound `C[C@H](N)[C@H](O)c1cccc(O)c1`, the activity, negative = inhibition in assay [1] (setting [2]) is 4.05%; in assay [1] (setting [3]), -0.641%. For the same compound, the Potency result in the assay on 3D7, in the assay on 7G8, with AA1029, in the assay on AS120, in the assay on ATS189 and with ATS95 was “inactive” in each case. In addition, the Potency result in the assay with C2A is “inactive”.
As to `COc1cc(C)c(Cc2cnc(N)nc2N)cc1OC`, the Potency in assay [1] (parasite line A) is 4.47 µM (active); in assay [1] (parasite line B) it was 11.2 µM (active); in the assay with 3D7, 11.2 µM (active). The Potency result in the assay with 7G8, in the assay on AA1029, in the assay with AS120, in the assay with ATS189, in the assay with ATS95 and in the assay on C2A was “inactive” each time.
For the compound `O=S(=O)(O)NC1CCCCC1`, the activity, negative = inhibition in assay [1] (setting [4]) was 2.07%; in assay [1] (setting [5]) it was 5.79%. Also, the Potency entry with 3D7, in the assay on 7G8, in the assay on AA1029, with AS120, in the assay on ATS189 and with ATS95 was “inactive” each time. Moreover, in the assay with C2A, the Potency result is “inactive”.
As for `CCCn1cnc2c1c(=O)n(CCCCC(C)=O)c(=O)n2C`, the activity, negative = inhibition in assay [1] (setting [4]) is -5.61%; in assay [1] (setting [5]), -0.0808%. Also, the Potency result with 3D7, in the assay with AA1029, in the assay on AS120, in the assay on ATS189, with ATS95 and in the assay on C2A was “inactive” throughout. Moreover, the Potency in the assay on 7G8 was 11.2 µM (active).
As for `CC1(C)[C@@H]2CC[C@@]1(C)C(=O)C2`, the activity, negative = inhibition in assay [1] (setting [4]) is 5.82%; in assay [1] (setting [5]), 6.35%. For the same compound, the Potency result in the assay with 3D7, in the assay on 7G8, in the assay with AA1029, in the assay with AS120, in the assay on ATS189 and in the assay with ATS95 was “inactive” throughout. In the assay with C2A, the Potency result was “inactive”.
As to `NC(=O)NNc1ccccc1`, the activity, negative = inhibition was -7.35% and 18% in assay [1] (setting [4]); 13.9% and 11.9% in assay [1] (setting [5]). In addition, the Potency result in the assay with 3D7, with 7G8, in the assay with AA1029, in the assay with AS120, in the assay on ATS189 and in the assay on ATS95 was “inactive” each time. The Potency entry with C2A was “inactive”.
As for `CCC(=O)Nc1ccc(O)cc1`, the values for the activity, negative = inhibition in assay [1] (setting [4]) and in assay [1] (setting [5]) were 11.9% and -3.83%, respectively. The Potency entry in the assay with 3D7, in the assay with 7G8, in the assay with AA1029, in the assay on AS120, with ATS189 and in the assay on ATS95 was “inactive” in each case. For the same compound, the Potency result in the assay on C2A was “inactive”.
On to `NC(CSCC(=O)O)C(=O)O` (stereo unspecified), for which the activity, negative = inhibition is -7.77% in assay [1] (setting [4]) and -0.351% in assay [1] (setting [5]). Also, the Potency entry in the assay on 3D7, in the assay with 7G8, with AA1029, with AS120, with ATS189 and in the assay with ATS95 was “inactive” each time. For the same compound, the Potency result in the assay with C2A is “inactive”.
Take `CC(=O)Oc1ccc(C2(c3ccc(OC(C)=O)cc3)C(=O)Nc3ccccc32)cc1`: the activity, negative = inhibition was 5.01% and 7.68% in assay [1] (setting [4]); 2.92% and 4.08% in assay [1] (setting [5]). Further, the Potency result with 3D7, in the assay on 7G8, in the assay on AA1029, in the assay with AS120, with ATS189 and with ATS95 was “inactive” each time. The Potency entry in the assay with C2A was “inactive”.
Take `CC(=O)Nc1ccc(/C=N/NC(N)=S)cc1`: the activity, negative = inhibition in assay [1] (setting [4]) is 9.12% and 9.39%; in assay [1] (setting [5]), 6.45% and 8.83%. Also, the Potency result with 3D7, in the assay with 7G8, in the assay on AA1029, with AS120, in the assay on ATS189 and in the assay with ATS95 was “inactive” each time. For the same compound, the Potency entry with C2A was “inactive”.
Regarding `CCN(CC)CCNC(=O)c1cc(Cl)c(N)cc1OC`, the results for the activity, negative = inhibition in assay [1] (setting [4]) and in assay [1] (setting [5]) were 11.7% and -3.16%, respectively. The Potency entry with 3D7, in the assay with 7G8, in the assay with AA1029, in the assay with AS120, in the assay with ATS189 and with ATS95 was “inactive” throughout. Besides, the Potency entry in the assay with C2A was “inactive”.
With `O=c1cc[nH]c(=S)[nH]1`, the activity, negative = inhibition was 1.45% in assay [1] (setting [4]) and 6.46% in assay [1] (setting [5]). For the same compound, the Potency entry in the assay on 3D7, in the assay with 7G8, in the assay with AA1029, in the assay with AS120, with ATS189 and in the assay on ATS95 was “inactive” in each case. The Potency result in the assay with C2A is “inactive”.
`CNCCCC1c2ccccc2C=Cc2ccccc21`: the activity, negative = inhibition is 3.94% in assay [1] (setting [2]) and -1.98% in assay [1] (setting [3]).
